Source: PubChem BioAssay
Tgondii IFNg – T. gondii growth inhibition with IFN-gamma, primary screen, cell-based. Toxoplasma gondii growth in IFN-gamma-treated host cells; hits give low values. activity change, negative = inhibition, % (no concentration beside the values). AID 1259416, 2018. 3.8% of 69,000 active; in the data active means activity change below about -70%, passing the limit was not always enough;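 further: host cells are HeLa cells infected with Toxoplasma gondii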
Active calls of the source: *; i = inactive. The full list was thinned out, with hits kept by preference.

SMILES | Tgondii IFNg
CCOCC1CCC2(CCN(C(=O)c3ccnnc3)CC2)N1CC1CC1 (stereo not given) | -20.5
O=S(=O)(NCc1ccccc1)Nc1ccccc1-n1cccn1 | 4.5
OC(COc1ccc(F)cc1)(c1ccc(Cl)cc1)c1ccc(Cl)cc1 | -98.7*
C[C@H](CO)N1C[C@H](C)[C@H](CN(C)S(=O)(=O)c2ccc([N+](=O)[O-])cc2)OCc2ccccc2-c2c(n(C)c3ccccc23)C1=O | -72.5*
C=CCN(Cc1ccc(F)cc1)C(=O)c1ccc(CN2CCCC2)o1 | -11.0
O=S(=O)(c1ccc2c(c1)CCCC2)N1CCC2(CC1)NCCN=C2NCc1ccc(Cl)cc1 | -58.2
COc1cc(N2CCC3OCCCC3(COCCN(C)C)C2)ncn1 (stereo not given) | 2.3
Nc1ccn([C@@H]2O[C@H](CO)[C@@H](O)[C@H]2O)c(=O)n1 | 10.8
Cc1ccc(CN2C[C@@H]3COC[C@@]3(Cc3nnc(C4CC4)o3)C2)o1 | -30.9
Cc1ccc(C)c(NC(=O)CC(=O)NCCN(C)S(C)(=O)=O)c1 | -0.5
Cc1onc(-c2c(Cl)cccc2Cl)c1C(=O)NC(=S)Nc1ccccc1 | -72.6*
CC(C)[C@@H](Cn1nnc2ccccc21)NC(=O)c1cnn2cccnc12 | 22.1
Cc1ccc(NC(=O)c2snc3c(=O)[nH]cnc23)cc1 | -110.9*
CCc1oc2c(Cl)cc(-n3cnnc3)cc2c1C | -85.1*
O=C(NC1CCCCNC1=O)c1cn(S(=O)(=O)c2ccccc2)c2ccccc12 (stereo not given) | -40.5
Cc1nnc(NC(=O)C2CC(=O)N(CCc3c[nH]c4ccc(Cl)cc34)C2)s1 (stereo not given) | 44.6
COC(=O)c1c(NCCc2ccc(Cl)cc2)c2cc(F)ccc2[nH]c1=O | -94.2*
Cc1cc(C)n(-c2ncc(S(=O)(=O)C(C)(C)C)c(N)n2)n1 | 59.8
Cc1cc(Nc2ccc(Br)cc2)nc(-c2ccccc2O)n1 | -84.9*
CNC(=O)[C@@H]1CC2CN(S(=O)(=O)c3ccc(C)c(F)c3)CC2N1C (stereo not given in full) | -92.9*
CCn1c(=O)c(-c2nc(-c3ccc(OC)c(F)c3)no2)c(O)c2ccccc21 | 10.8
O=c1[nH]c2ccccc2c2oc(-c3ccccc3)nc12 | 6.7
CSc1ccc(C2c3[nH]c4ccccc4c3CCN2C(=O)c2ccc(F)cc2)cc1 (stereo not given) | -41.9
CC1CC(N(C(=O)c2ccc3c(c2)OCO3)c2ccccc2)c2ccccc2N1 (stereo not given) | -96.2*
CC(O)c1cccc(-c2cc(NC3CCNCC3)nc3[nH]ccc23)n1 (stereo not given) | -92.6*
SMILES | Tgondii IFNg
COc1cc(OC)cc(C(=O)NCCc2csc(-c3ccc(F)cc3)n2)c1 | 27.5
CCOc1ccccc1-c1nnc(NC(=O)c2ccc3c(c2)ncn3C)s1 | -4.1
Cc1ccccc1-c1nc(Cn2ccn3nc(-c4cccs4)cc3c2=O)c(C)o1 | 119.2
CC(C)c1noc(-c2cc(=O)n(CC(=O)Nc3ccc(Cl)cc3)c3ccccc23)n1 | 50.0
CCOc1ccc(-c2nc(CSc3nc4c(=O)[nH]cnc4n3-c3ccccc3)c(C)o2)cc1OC | -21.9
Cc1c(C(=O)N2CCC(C)CC2)oc2ccc3c(c12)C(=O)CC1(CCCCCC1)O3 | -110.4*
O=C(NCc1ccc(Cl)cc1)c1c(O)c2cccnc2n(-c2cccc(F)c2)c1=O | 138.7
CCN(Cc1ccncc1)C(=O)CCC(=O)Nc1ccc(F)c(Cl)c1 | 10.0
CN1CCN(C2=Nc3ccccc3Sc3ccc(Cl)cc32)CC1 | 9.0
CCn1cc(-c2c(-c3ccccc3)ncn2CC(C)Oc2cccnc2)cn1 (stereo not given) | -14.9
FC(F)(F)COc1nc(N2CCOCC2)nc(N2CCN(c3ccccc3)CC2)n1 | -31.8
COc1cc(N2CCc3ncnc(C)c3CC2)ncn1 | 28.3
COc1ccc(OC)c(NC(=O)Nc2ccc(-c3nc(-c4cc(C)ccc4C)co3)cc2)c1 | -22.5
COc1cccc(NC(=O)Nc2ccc3c(c2)C(=O)N(C)C[C@H](OC)[C@@H](C)CN[C@H](C)CO3)c1 | 27.7
O=C(CN1C(=O)CCc2cc(Br)ccc21)Nc1ccc(F)cc1 | 12.4
CCC(c1ccc(F)cc1)n1cc(C(=O)Nc2nc(-c3ccccn3)cs2)nn1 (stereo not given) | -96.5*
CS(=O)(=O)N1CCOC2CCN(Cc3ccc[nH]3)CCC21 (stereo not given) | -9.2
CN1C(=O)c2cc(NC(=O)Cc3cccs3)ccc2OC[C@@H]2O[C@H](CC(=O)NCC3CCCCC3)CC[C@H]21 | -10.6
Cc1cc(-c2cnc(SCC(=O)c3ccc(F)cc3F)nc2-c2ccco2)on1 | 9.4
CN(C)CCCNC(=O)c1cc(-c2cnc(-c3ccccc3)nc2)cn1C | -28.5
Cc1cccc(NC(=O)c2c(O)c3cccnc3n(-c3ccc(F)cc3)c2=O)c1C | -50.1
CN(Cc1cc2n(n1)CCCNC2)Cc1ncc[nH]1 | 3.4
CC(=O)Nc1ccc2c(c1)CCc1ccccc1-2 | 23.9
N#Cc1ccc(-c2ccc3c(c2)[C@@H]2[C@@H](CCN2C(=O)C2CCCCC2)[C@H](CO)N3)cc1 | -62.8
Cc1cc(C)cc(NC(=O)N2CCN(Cc3nc(-c4cccc(Cl)c4)oc3C)CC2)c1 | -0.8
SMILES | Tgondii IFNg
COc1ccc(CC(=O)N2CCc3c([nH]c4ccccc34)C2c2ccc(SC)cc2)cc1 (stereo not given) | 298.6
OCCC1CN(Cc2ccc(O)c(Cl)c2)CCN1Cc1ccc(F)c(F)c1 (stereo not given) | -4.4
CCOc1ccccc1-c1nc(CSc2nc3c(=O)[nH]cnc3n2C)c(C)o1 | 7.7
CCN(CCc1nc2ccc(C)cc2[nH]1)C(=O)Cc1csc(C)n1 | -30.6
O=C(NCc1cccc(Cl)c1)c1c(O)c2cccnc2n(-c2cccc(F)c2)c1=O | 71.7
O=C(CCOc1ccccc1)N1CCCCC1c1ccn[nH]1 (stereo not given) | 12.8
O=C(c1ccc[nH]1)N1CCCC2(CC(Nc3ncccc3F)CO2)C1 (stereo not given) | 0.0
O=C(Nc1c(C(=O)N2CCN(c3ccccn3)CC2)[nH]c2ccccc12)c1ccc(Cl)cc1 | -20.6
Cn1c(C(=O)NCc2cccnc2)cc2cc(S(=O)(=O)N3CCCCC3)ccc21 | 20.4
COc1cccc([C@@H]2CCCN(Cc3cc4n(n3)CCCNC4)C2)c1 | -25.7
Cc1ccsc1-c1nccn1CCN1CCCOC1=O | 15.6
CC(C)NC(=O)N1Cc2cc(C(=O)NC3Cc4ccccc4C3)nc(-c3cccc(-c4cccnc4)c3)c2[C@H]1CCO | -57.4
CCS(=O)(=O)N1Cc2nccn2CC(COc2cccnc2)C1 (stereo not given) | 10.3
Cc1cc(CNc2cnccn2)c2[nH]c(-c3ccccc3)c(C)c2c1 | 225.8
CCCCNCC1COc2ccccc2O1 (stereo not given) | 6.7
Nc1nonc1-c1nnnn1CC(=O)Nc1cccc2ccccc12 | -1.7
C=CCn1c(=O)c(C(=O)Nc2cccc(F)c2)c(O)c2ccccc21 | 17.7
Cc1cc(Cl)ccc1OCCCC(=O)NO | -82.5*
CCc1nc(OCC(=O)Nc2cccc(Cl)c2)c2ccccc2n1 | 3.7
CCOC(=O)c1nc(N(CC)c2ccccc2)c2ccccc2n1 | 14.1
OCCn1cc(-c2ccnc(N3CCCC3)n2)c(C2CCCN(CC3CC=CCC3)C2)n1 (stereo not given) | 4.8
COc1cc(C(=O)Nc2ccc(-c3nc(-c4ccc(C)cc4C)co3)cc2)cc(OC)c1OC | -0.3
Cc1ncsc1C(=O)NC(Cc1cc(=O)[nH]c(-c2ccccn2)n1)c1ccc(F)cc1 (stereo not given) | -14.7
CCC(c1cccnc1)N(C)Cc1ccsc1 (stereo not given) | 5.0
COc1ccc(-c2nc(C)c(CCNC(=O)c3ccc(F)c(F)c3)s2)cc1OC | i
Nc1nc(=S)c2ncn([C@@H]3O[C@H](CO)[C@@H](O)[C@H]3O)c2[nH]1 | -77.5*
CCOc1ccccc1CN(CC)C(=O)c1c(C)cc(C)n(CC)c1=O | -2.0
CC1Cc2cc(CN(C)C(=O)Cn3c(=O)oc4ccc(Cl)cc43)ccc2O1 (stereo not given) | -92.3*
COc1ccc(-n2c(C)c3c(OC)cccc(=O)c3c2C)cc1 | -6.4
CCCc1ccc(S(=O)(=O)N2CCc3nc(-c4ccc(OC)cc4)sc3C2)cc1 | 16.3
